Drawing on PubChem BioAssay (EPA / NIEHS), this text covers outcome and AC50 for three molecules.

Active and inactive are the calls of the source. Rule for the calls: active = hit-call score of the fitted dose curve at least 0.9, where 1 is the maximum; inactive = score below 0.9.

The target of assay [1] is Bile acid receptor (Homo sapiens) (UniProt Q96RI1). Kind of assay: ATG_IR1_CIS: Attagene CIS-FACTORIAL HepG2 Assay for human Nuclear Receptor Subfamily 1 Group H Member 4 (NR1H4), IR1 submotif (AID 2282946). To be noted: IR1 reporter transcription, actives raise or lower the signal. The method, boiled down:
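Transient MRTU transfection, HepG2; 24 h dosing; RNA → RT-PCR → 6-FAM primer extension → HpaI digest → capillary electrophoresis fluorescence. Gain/loss of signal fitted relative to DMSO.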

Assay [2] can be described thus: ATG_GRE_CIS: Attagene CIS-FACTORIAL HepG2 Assay for human Glucocorticoid Response Elements (GRE) (AID 2282947). The conditions noted are these: HepG2 GRE cis-reporter, Attagene multiplex mRNA; actives raise or lower the signal. An outline of the steps: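 HepG2 cells transiently transfected with multiple cis-promoter reporter units measure endogenous TF activity; 24 h compound exposure. Reporter mRNA quantified by RT-PCR, FAM labelling, HpaI digestion and capillary electrophoresis; bidirectional fit vs DMSO baseline.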

The nature of assay [3]: ATG_ISRE_CIS: Attagene CIS-FACTORIAL HepG2 Assay for human Interferon Regulatory Factor 1 (IRF1) binding to an Interferon-Stimulated Response Element (ISRE) (AID 2282948). To be noted: HepG2 ISRE cis-reporter (Attagene), mRNA transcription readout; actives raise or lower the signal. An outline of the steps:
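Quantitation relies on labelled RT-PCR fragments separated by capillary electrophoresis. Human HepG2 cells bearing cis-promoter reporter constructs were treated 24 h; DMSO served as baseline for bidirectional fitting.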

Assay [4] in a line: ATG_M_32_CIS: Attagene CIS-FACTORIAL HepG2 Assay for M32 Transcription Factor (Internal Marker) (AID 2282949).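 Note: background control marker of the multiplexed CIS panel rather than a real target.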 To be noted: HepG2 Attagene cis-factorial M32 reporter, mRNA; actives raise or lower the signal. An outline of the steps: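 Following 24 h chemical exposure of HepG2 cells transiently expressing cis-promoter reporter constructs, reporter transcript levels were determined by RT-PCR with fluorescent labelling and capillary electrophoresis, then fitted bidirectionally against DMSO.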

A short description of assay [5]: ATG_M_06_CIS: Attagene CIS-FACTORIAL HepG2 Assay for M06 Transcription Factor (Internal Marker) (AID 2282950). To be noted: HepG2 Attagene CIS-FACTORIAL M06 internal marker reporter; actives raise or lower the signal. An outline of the steps: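 Terse: HepG2, transient MRTU transfection (FuGene 6), 24 h dosing; total RNA, oligo(dT) RT, PCR, FAM label, HpaI cut, capillary electrophoresis; bidirectional fit vs DMSO baseline; background-control endpoint.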

Assay [6] addresses Hypoxia-inducible factor 1-alpha (Homo sapiens) (UniProt Q16665). The assay can be described thus: ATG_HIF1a_CIS: Attagene CIS-FACTORIAL HepG2 Assay for human Hypoxia Inducible Factor 1 (HIF1A) (AID 2282951). To be noted: HepG2 Attagene cis-factorial HIF1a reporter transcription; actives raise or lower the signal. The method, boiled down: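 HepG2, transient cis-reporter library, 24 h dosing. RNA → RT (oligo dT) → PCR → 6-FAM primer extension → HpaI → CE. Bidirectional curve fit vs DMSO.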

The target in assay [7] is Hepatocyte nuclear factor 6 (Homo sapiens) (UniProt Q9UBC0). The assay can be described thus: ATG_HNF6_CIS: Attagene CIS-FACTORIAL HepG2 Assay for human Hepatocyte Nuclear Factor 6 (HNF6) (AID 2282952). The conditions noted are these: HepG2 Attagene cis-factorial HNF6 reporter transcription; actives raise or lower the signal. The method, boiled down:
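Multiplexed mRNA reporter assay in transfected HepG2; 24 h dosing; RT-PCR plus capillary electrophoresis fluorescence; DMSO-referenced bidirectional curve fitting.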

The target of assay [8] is Heat shock factor protein 1 (Homo sapiens) (UniProt Q00613). Kind of assay: ATG_HSE_CIS: Attagene CIS-FACTORIAL HepG2 Assay for human Heat Shock Transcription Factor 1 (HSE) (AID 2282953). To be noted: HepG2 HSE cis-reporter, Attagene RNA transcription; actives raise or lower the signal. An outline of the steps: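 Read-out: fluorescence of reporter-specific RT-PCR fragments separated by capillary electrophoresis. HepG2 carrying transfected cis-element reporter units; 24 h dosing; activity fitted in both directions relative to DMSO baseline.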
Chain of Heat shock factor protein 1 (Homo sapiens) (Q00613 whole entry, looked up, the tested form may be a part): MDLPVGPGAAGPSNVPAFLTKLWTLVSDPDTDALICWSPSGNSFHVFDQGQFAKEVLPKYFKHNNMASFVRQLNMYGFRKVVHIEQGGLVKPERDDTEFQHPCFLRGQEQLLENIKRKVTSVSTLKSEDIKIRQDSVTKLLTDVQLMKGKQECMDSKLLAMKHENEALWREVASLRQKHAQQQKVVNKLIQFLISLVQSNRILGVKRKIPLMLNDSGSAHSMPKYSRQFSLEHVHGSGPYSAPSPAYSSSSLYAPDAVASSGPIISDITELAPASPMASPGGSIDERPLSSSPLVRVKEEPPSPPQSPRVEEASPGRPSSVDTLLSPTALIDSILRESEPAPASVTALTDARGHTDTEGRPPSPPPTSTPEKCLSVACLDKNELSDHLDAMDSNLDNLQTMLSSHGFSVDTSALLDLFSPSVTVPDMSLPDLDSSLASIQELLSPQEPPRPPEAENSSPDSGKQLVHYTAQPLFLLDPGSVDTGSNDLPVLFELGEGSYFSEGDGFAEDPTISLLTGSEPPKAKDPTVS

Assay [9] is described as follows: ATG_MRE_CIS: Attagene CIS-FACTORIAL HepG2 Assay for human Metal Responsive Element (MRE) (AID 2282954). The conditions noted are these: HepG2 MRE cis-reporter transcription, Attagene multiplex; actives raise or lower the signal. An outline of the steps:
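HepG2 cells transiently transfected with multiple cis-element reporter units measure endogenous MTF1-driven transcription. After 24 h compound exposure, reporter mRNA is quantified by RT-PCR with 6-FAM labelling, HpaI digestion and capillary electrophoresis; bidirectional fits versus DMSO.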

For assay [10], the target named is Paired box protein Pax-6 (Homo sapiens) (UniProt P26367). Kind of assay: ATG_Pax6_CIS: Attagene CIS-FACTORIAL HepG2 Assay for human Paired Box 6 (PAX6) (AID 2282956). To be noted: HepG2 CIS-FACTORIAL PAX6 reporter transcription, RNA readout; actives raise or lower the signal. The method, boiled down:
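After twenty-four hours of chemical exposure, transfected HepG2 cells are harvested for RNA. Cis-promoter reporter transcripts are amplified, fluorescently labelled and sized by capillary electrophoresis, with gain and loss of signal scored against DMSO.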

Assay [11] is described as follows: ATG_PXRE_CIS: Attagene CIS-FACTORIAL HepG2 Assay for human Pregnane X Receptor Element (PXRE) (AID 2282957). The conditions noted are these: HepG2 Attagene CIS-FACTORIAL PXRE reporter, mRNA; actives raise or lower the signal. The method, boiled down: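 Cells: HepG2, transiently transfected reporter units under cis promoter control. Exposure: 24 h. Detection: reporter mRNA via RT-PCR/CE fluorescence; bidirectional fitting, DMSO-referenced.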

A short description of assay [12]: ATG_RORE_CIS: Attagene CIS-FACTORIAL HepG2 Assay for human RAR-related Orphan Receptor Element (RORE) (AID 2282959). The conditions noted are these: HepG2 Attagene cis-factorial RORE reporter, mRNA; actives raise or lower the signal. The method, boiled down:
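Multiplexed reporter assay measuring mRNA induction from a cis promoter element in transiently transfected HepG2 cells after 24 h treatment. Detection via RT-PCR and capillary electrophoresis fluorescence; DMSO serves as baseline.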

A short description of assay [13]: ATG_Sox_CIS: Attagene CIS-FACTORIAL HepG2 Assay for human SRY-box transcription factor (SOX) (AID 2282960). To be noted: HepG2 Attagene cis-factorial SOX reporter, mRNA; actives raise or lower the signal. The method, boiled down:
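Cells were transfected with reporter constructs under cis-regulatory promoters, then exposed to chemicals for 24 h. Reporter transcripts were quantified by fluorescence after RT-PCR and capillary electrophoresis; activity was fitted in both directions against DMSO.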

The target in assay [14] is Transcription factor Sp1 (Homo sapiens) (UniProt P08047). Kind of assay: ATG_Sp1_CIS: Attagene CIS-FACTORIAL HepG2 Assay for human Specificity Protein 1 (Sp1) (AID 2282961). The conditions noted are these: HepG2 Sp1 cis-reporter transcription, actives raise or lower the signal. The method, boiled down: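 Measures mRNA induction of an Sp1-linked reporter in HepG2 cells 24 h post-dosing. Multiplexed reporters read by RT-PCR and capillary electrophoresis; DMSO serves as negative control and baseline.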
Chain of Transcription factor Sp1 (Homo sapiens) (P08047 whole entry, looked up): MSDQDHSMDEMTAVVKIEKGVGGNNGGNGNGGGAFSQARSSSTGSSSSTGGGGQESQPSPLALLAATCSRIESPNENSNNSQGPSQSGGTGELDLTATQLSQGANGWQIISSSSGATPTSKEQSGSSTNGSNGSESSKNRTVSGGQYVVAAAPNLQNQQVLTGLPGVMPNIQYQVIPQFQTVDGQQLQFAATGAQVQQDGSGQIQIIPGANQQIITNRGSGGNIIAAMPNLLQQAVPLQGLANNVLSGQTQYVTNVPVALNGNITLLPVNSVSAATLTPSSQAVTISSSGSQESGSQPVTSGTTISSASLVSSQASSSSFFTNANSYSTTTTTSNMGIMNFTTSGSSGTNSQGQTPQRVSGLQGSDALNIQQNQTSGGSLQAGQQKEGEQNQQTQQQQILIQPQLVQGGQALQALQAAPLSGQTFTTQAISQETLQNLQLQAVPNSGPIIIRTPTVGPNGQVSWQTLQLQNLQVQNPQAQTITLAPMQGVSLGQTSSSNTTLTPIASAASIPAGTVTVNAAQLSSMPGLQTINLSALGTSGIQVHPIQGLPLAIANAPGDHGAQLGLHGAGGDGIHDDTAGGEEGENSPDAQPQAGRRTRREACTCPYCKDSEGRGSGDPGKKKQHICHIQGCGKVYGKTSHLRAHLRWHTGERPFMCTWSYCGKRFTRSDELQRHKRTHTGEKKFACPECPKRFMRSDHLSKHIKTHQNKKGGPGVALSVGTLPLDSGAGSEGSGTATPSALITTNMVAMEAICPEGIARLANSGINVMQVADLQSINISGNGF

Assay [15] can be described thus: ATG_SREBP_CIS: Attagene CIS-FACTORIAL HepG2 Assay for human Sterol Regulatory Element Binding (SREBP) (AID 2282962). The conditions noted are these: HepG2 Attagene cis-factorial SREBP reporter, mRNA; actives raise or lower the signal. The method, boiled down: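 Twenty-four hours after chemical dosing of transfected HepG2 cultures, reporter RNA was converted to cDNA, amplified, end-labelled with 6-FAM and resolved by capillary electrophoresis. Responses were fitted relative to DMSO.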

Assay [16] has as its target Signal transducer and activator of transcription 3 (Homo sapiens) (UniProt P40763). Kind of assay: ATG_STAT3_CIS: Attagene CIS-FACTORIAL HepG2 Assay for human Signal Transducer and Activator of Transcription 3 (STAT3) (AID 2282963). The conditions noted are these: HepG2, Attagene cis-factorial STAT3 reporter transcription; actives raise or lower the signal. The method, boiled down: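 HepG2 cells transiently transfected with cis-element-driven multiple reporter transcription units; after 24 h chemical exposure, reporter mRNA measured by RT-PCR, 6-FAM primer-extension labelling, HpaI digestion and capillary electrophoresis. Bidirectional fitting versus DMSO baseline.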

The nature of assay [17]: ATG_TA_CIS: Attagene CIS-FACTORIAL HepG2 Assay for human TA Basal Promoter (AID 2282964). To be noted: HepG2 Attagene CIS-factorial TA basal promoter reporter; actives raise or lower the signal. The method, boiled down: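 Transfected HepG2, 24 h compound exposure; RNA → RT-PCR → FAM primer extension → HpaI cut → CE fluorescence. Gain/loss-of-signal fitted against DMSO negative control. Background-control readout.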

Assay [18] in a line: ATG_TCF_b_cat_CIS: Attagene CIS-FACTORIAL HepG2 Assay for human T-Cell-Factor with beta-catenin (TCF/b-cat) (AID 2282965). To be noted: HepG2 TCF/beta-catenin cis-reporter transcription, actives raise or lower the signal. An outline of the steps: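 HepG2 cells transiently transfected with multiple cis-promoter-regulated reporter transcription units, so endogenous transcription factor activity is measured. Reporter mRNA read 24 hours after dosing by RT-PCR, fluorescent labelling and capillary electrophoresis; bidirectional fitting against DMSO.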

A short description of assay [19]: ATG_PBREM_CIS: Attagene CIS-FACTORIAL HepG2 Assay for human Phenobarbital-responsive Enhancer Module (PBREM) (AID 2282955). To be noted: HepG2 PBREM cis-reporter, Attagene multiplexed transcription; actives raise or lower the signal. An outline of the steps:
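HepG2, transient MRTU transfection, 24 h dosing; RNA → oligo(dT) RT → PCR → 6-FAM extension → HpaI → CE. Bidirectional fit vs DMSO.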

A short description of assay [20]: ATG_PPRE_CIS: Attagene CIS-FACTORIAL HepG2 Assay for human Peroxisome Proliferator-activated Response Element (PPRE) (AID 2282958). To be noted: HepG2 PPRE cis-element reporter, Attagene transcription factor profiling; actives raise or lower the signal. An outline of the steps: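 Transcript-level reporter induction in transfected HepG2 cells after 24 h chemical exposure, quantified by fluorescence from RT-PCR products separated by capillary electrophoresis.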

Chain of Hepatocyte nuclear factor 6 (Homo sapiens) (Q9UBC0 whole entry, looked up): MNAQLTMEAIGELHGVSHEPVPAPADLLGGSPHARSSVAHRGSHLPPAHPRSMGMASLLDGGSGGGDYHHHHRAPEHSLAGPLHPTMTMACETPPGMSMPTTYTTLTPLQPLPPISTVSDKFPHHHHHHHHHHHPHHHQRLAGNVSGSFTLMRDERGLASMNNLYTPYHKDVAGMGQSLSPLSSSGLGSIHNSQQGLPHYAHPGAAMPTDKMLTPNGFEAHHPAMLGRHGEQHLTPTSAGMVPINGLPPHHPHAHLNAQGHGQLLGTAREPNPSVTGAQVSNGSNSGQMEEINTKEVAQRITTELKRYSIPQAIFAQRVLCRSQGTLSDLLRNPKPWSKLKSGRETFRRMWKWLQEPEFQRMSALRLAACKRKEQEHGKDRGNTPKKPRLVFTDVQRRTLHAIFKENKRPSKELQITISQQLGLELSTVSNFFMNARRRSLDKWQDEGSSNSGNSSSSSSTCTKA
Chain of Paired box protein Pax-6 (Homo sapiens) (P26367 whole entry, looked up): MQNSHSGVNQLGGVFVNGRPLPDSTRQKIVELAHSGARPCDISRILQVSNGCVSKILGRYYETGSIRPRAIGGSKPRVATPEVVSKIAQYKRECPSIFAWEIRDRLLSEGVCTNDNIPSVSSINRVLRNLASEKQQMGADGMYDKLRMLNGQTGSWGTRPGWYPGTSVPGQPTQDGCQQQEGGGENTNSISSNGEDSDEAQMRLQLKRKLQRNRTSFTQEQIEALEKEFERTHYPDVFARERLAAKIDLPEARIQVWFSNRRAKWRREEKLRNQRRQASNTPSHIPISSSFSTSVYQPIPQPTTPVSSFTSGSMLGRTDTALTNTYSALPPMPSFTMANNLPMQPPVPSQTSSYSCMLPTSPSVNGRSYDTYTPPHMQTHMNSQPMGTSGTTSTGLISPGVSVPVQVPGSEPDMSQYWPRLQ
Chain of Signal transducer and activator of transcription 3 (Homo sapiens) (P40763 whole entry, looked up): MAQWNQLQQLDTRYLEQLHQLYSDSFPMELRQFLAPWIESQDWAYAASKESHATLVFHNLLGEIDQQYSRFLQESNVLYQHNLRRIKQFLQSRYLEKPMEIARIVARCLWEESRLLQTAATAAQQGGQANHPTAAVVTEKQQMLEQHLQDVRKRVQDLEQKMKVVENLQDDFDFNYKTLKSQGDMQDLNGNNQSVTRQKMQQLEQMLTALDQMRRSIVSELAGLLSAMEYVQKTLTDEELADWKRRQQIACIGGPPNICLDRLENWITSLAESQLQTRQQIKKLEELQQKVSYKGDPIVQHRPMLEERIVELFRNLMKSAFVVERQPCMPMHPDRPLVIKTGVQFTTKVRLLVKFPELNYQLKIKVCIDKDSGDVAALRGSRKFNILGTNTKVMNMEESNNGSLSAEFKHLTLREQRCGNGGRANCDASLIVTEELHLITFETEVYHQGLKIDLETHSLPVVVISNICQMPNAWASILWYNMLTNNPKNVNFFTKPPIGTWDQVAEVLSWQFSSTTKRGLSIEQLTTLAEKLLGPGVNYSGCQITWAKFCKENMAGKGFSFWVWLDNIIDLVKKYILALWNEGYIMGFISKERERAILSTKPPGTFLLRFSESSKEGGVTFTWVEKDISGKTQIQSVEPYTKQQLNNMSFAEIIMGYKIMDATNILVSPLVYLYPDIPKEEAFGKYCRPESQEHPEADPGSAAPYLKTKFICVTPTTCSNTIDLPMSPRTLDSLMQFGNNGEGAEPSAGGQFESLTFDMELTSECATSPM
Chain of Bile acid receptor (Homo sapiens) (Q96RI1 whole entry, looked up): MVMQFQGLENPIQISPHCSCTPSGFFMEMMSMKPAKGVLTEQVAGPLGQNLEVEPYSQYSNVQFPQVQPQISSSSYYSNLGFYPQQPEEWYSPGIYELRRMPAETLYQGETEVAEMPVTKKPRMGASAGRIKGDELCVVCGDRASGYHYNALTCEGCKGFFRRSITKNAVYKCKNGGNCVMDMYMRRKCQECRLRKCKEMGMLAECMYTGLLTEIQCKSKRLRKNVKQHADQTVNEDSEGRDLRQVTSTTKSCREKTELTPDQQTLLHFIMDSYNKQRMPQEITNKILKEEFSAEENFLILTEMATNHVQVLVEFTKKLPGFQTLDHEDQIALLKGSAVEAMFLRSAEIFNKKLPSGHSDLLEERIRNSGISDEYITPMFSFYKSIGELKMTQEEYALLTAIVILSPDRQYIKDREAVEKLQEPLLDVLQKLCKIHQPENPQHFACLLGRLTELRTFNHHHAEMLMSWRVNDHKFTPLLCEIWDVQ
Chain of Hypoxia-inducible factor 1-alpha (Homo sapiens) (Q16665 whole entry, looked up): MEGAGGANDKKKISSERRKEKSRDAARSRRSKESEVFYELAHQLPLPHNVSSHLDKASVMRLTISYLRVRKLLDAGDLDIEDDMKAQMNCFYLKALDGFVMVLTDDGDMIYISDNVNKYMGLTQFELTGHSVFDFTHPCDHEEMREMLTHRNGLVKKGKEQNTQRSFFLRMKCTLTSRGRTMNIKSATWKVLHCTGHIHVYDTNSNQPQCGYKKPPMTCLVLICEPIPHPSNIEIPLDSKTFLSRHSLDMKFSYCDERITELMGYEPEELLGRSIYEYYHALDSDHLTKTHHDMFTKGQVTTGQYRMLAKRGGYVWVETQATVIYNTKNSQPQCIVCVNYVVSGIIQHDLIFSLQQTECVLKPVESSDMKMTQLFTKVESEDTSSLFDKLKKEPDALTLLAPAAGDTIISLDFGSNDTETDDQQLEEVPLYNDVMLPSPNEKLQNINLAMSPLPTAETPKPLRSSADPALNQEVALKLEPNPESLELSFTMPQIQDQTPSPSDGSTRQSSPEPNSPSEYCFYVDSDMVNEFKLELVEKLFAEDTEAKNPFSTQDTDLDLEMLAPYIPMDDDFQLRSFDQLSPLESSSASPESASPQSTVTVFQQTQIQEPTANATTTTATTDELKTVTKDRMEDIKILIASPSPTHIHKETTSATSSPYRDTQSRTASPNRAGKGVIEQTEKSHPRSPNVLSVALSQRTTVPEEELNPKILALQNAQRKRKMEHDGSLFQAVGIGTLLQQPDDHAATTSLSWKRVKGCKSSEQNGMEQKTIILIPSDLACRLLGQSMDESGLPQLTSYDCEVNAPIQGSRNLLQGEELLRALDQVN

In the case of `COCCOCCOCCOC`, the molecule was called inactive in [1], in assay [2], in assay [3], in assay [4], in assay [5] and in assay [6]. Besides, the call in assay [7], in [8], in assay [9], in assay [10], in assay [11] and in assay [12] was inactive. The call in assay [13], in assay [14], in assay [15], in assay [16], in assay [17] and in [18] was inactive.
On to `CC(C)=CCC/C(C)=C/CO`, for which the molecule was classed as inactive in assay [1], in assay [2], in assay [3], in assay [4], in [5] and in [7]. The result in [9], in assay [10], in assay [11], in [12], in assay [13] and in [14] was inactive. Besides, the call in [15], in assay [16], in [17] and in [18] was inactive.
The term AC50 denotes the concentration giving half of the maximal activity seen. Consider `Oc1ccc2c(c1)-c1ccccc1C2`, for which the half-maximal activity concentration (AC50) was 1.3 µM (active) in assay [1]; 100 µM (active) in [3]; 26.5 µM (active) in assay [8]; 40.8 µM (active) in [9]; 59.6 µM (active) in assay [19]; 33.5 µM (active) in assay [10]. Besides, the AC50 was 46.4 µM (active) in assay [20]; 24.7 µM (active) in assay [12]; 54.2 µM (active) in assay [13]; 11.9 µM (active) in assay [14]; 37.2 µM (active) in assay [17]; 3.93 µM (active) in assay [18]. The call in [2], in assay [4], in assay [5], in assay [6], in assay [7] and in assay [11] was inactive. Also, the molecule was called inactive in assay [15] and in [16].
